From the OligoGym collection come the findings set out here.
Further: reference of the scale not given here.

The first test concerns the target DEF6. Briefly: pooled miR-30 sensor sort-seq; sequence = guide strand. The conditions noted are these: shRNA.
In turn, TTGAAGAGGCACCAGAGGCGGA returned a sensor-assay potency score (higher = more potent) of -1.08. The sequence TGACCGGACGCTTATCTCCAGG had a sensor-assay potency score (higher = more potent) of -1.34. The same measure, in the same setting: to TTCAGCTGCATCAACTGCTTCA belongs 0.367. The same measure, in the same setting: the value for TCTTCCAGCAGTCTGGTCTGAG was -0.41. Same read-out and setting: to TTCATCTGGACATTCCAGTGTT belongs 0.421; to TTCTTCATCTCGCCGAGCTTTC, -1.29. In turn, TTGTGTAGGGACGTCTTCCCCT gave a sensor-assay potency score (higher = more potent) of -0.678.

Consider TTAGGGAGGAGTCACGGTGGGC, for which the sensor-assay potency score (higher = more potent) was -1.27.

The next test deals with DEK. The test is described as above. To be noted: shRNA.
Consider ATCATCTGAAGACTCTTCCTTG, for which the sensor-assay potency score (higher = more potent) is -0.474.

Take TTAATGAGGACACAGTGCCTGG: the sensor-assay potency score (higher = more potent) is -0.975. On the same count and under the same terms, the value for TTCTTTATCTTCATCATCTGAA was 0.212; that for TTTCCTTTAACTCTTCATCTGT was 0.131. Still for that read-out and setting: to TTTAACTCTTCATCTGTAGGGG belongs 0.332.

With TTATTGTTTCCTTTAACTCTTC, the sensor-assay potency score (higher = more potent) was -0.171. Same read-out and setting: to TAACTCTTCATCTGTAGGGGGT belongs 0.328; to TTTTACTTTTAGAAGTAGCTTT, 0.164. Same read-out and setting: the value for TTTGGAACTGTTTTGATTCTTC was 0.827; that for TAGTTCACTATTTACACCTGAT was -0.118; that for TTAACTCTTCATCTGTAGGGGG was 0.319.

TAGATTTCTAAGTTCATCGGTT had a sensor-assay potency score (higher = more potent) of 0.499.

In the next test the target is DENND3. The description is as above. The conditions noted are these: shRNA.
TAGAGCAGCACGTCCACCGCTT registered a sensor-assay potency score (higher = more potent) of 0.371. Take TTGATGATGTAGATGACGGAGT: the sensor-assay potency score (higher = more potent) is -0.511.

In the case of TTGTAGAAATCTTTGAATGTTT, the sensor-assay potency score (higher = more potent) was -1.03.

Turning to TATCAGAACTAAACCGTCGGCT, the sensor-assay potency score (higher = more potent) is 0.0696. The sequence TAGATGACGGAGTCTTCCGAGC displayed a sensor-assay potency score (higher = more potent) of -1.16. Still for that read-out and setting: the value for TATTTATCAGAACTAAACCGTC was -0.811; that for TAAATGATTCTTTACATCCCTG was -0.0961; that for TTATCAGAACTAAACCGTCGGC was -0.359. As to TTATCGTCCGTGGACTTGGAGT, the sensor-assay potency score (higher = more potent) was -1.3. The same measure, in the same setting: the value for TTCCACACCAGCACCATGCCGT was -0.0924; that for TTGAACACGGTCACCTTGCCTT was -0.0431.

Regarding TTGGACTTAGAAGCATTCCATT, the sensor-assay potency score (higher = more potent) was -1.49.

A further test has as its target DEXI. The description is as above. The conditions noted are these: shRNA.
Regarding TAACCTGAAATGAAGGAGCGAG, the sensor-assay potency score (higher = more potent) is -0.355. The same measure, in the same setting: to ATGTACTCCATGAGGAAGGCGT belongs -1.19.

Take TAAACATCCATCGCAGCTGCAA: the sensor-assay potency score (higher = more potent) is -0.291. Regarding TCAAAGACGTCGAGCTCCGAGT, the sensor-assay potency score (higher = more potent) was -0.796. On the same count and under the same terms, the value for TCAAACAGGAACCTCTCTGTTG was -0.754. The sequence AATCTCTCTTCCACTCTCCTGG yielded a sensor-assay potency score (higher = more potent) of -0.0495.

Take TAGTACAGGATCAGCACATTGA: the sensor-assay potency score (higher = more potent) was -0.394.

Sequence TAGAGGGCAGCAGCGGCGGCGG gave a sensor-assay potency score (higher = more potent) of -1.83.
